TRHR agonist: activates the human TRH receptor. P34981. TRHR cells, calcium flux fluo-8, FDSS agonist mode. activation, % at 2 µM. 360,000 compounds, 0.18% hits. AID 493084; in the data active = activation above about 30%; also: 0% is about no effect
Target sequence (P34981 whole entry, looked up): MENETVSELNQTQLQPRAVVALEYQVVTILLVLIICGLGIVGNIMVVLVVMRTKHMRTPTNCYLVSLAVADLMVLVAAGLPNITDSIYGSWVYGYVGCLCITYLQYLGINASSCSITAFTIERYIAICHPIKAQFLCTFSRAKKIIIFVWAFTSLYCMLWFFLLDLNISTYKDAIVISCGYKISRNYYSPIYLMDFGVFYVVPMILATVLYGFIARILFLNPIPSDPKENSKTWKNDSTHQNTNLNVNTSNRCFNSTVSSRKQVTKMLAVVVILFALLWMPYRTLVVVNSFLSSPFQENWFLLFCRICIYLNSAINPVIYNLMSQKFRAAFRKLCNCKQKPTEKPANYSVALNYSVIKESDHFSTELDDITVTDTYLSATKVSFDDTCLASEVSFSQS
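TRHR-expressing cells, plated overnight in medium with 10% serum, were loaded with fluo-8 calcium dye at room temperature. After a 10 s baseline, library compound was pin-added and calcium release was recorded kinetically (ex 480/em 530) as agonist response.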
TRHR PAM: allosterically enhances the human TRH receptor | TRHR cells, fluo-8 calcium fluorescence, EC20 TRH enhancement | AID 493056 | enhancement, % at 2 µM | 360,000 compounds, 0.66% hits; in the data active = enhancement above about 30%; also: 0% is about no effect
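Enhancer read-out: after compound pinning and an initial kinetic agonist-mode read, an EC20 of TRH (10 nM final) was injected and fluo-8 calcium signal (Ex 480/Em 530) followed at 1 s/cycle for 100 cycles in TRHR-expressing cells.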
TRPML1 agonist: activates the human TRPML1 channel | TRPML1-expressing cells, Ca2+ dye fluorescence, FDSS | 410,000 compounds, 0.12% hits | Q9GZU1 | activation, % (no concentration beside the values); in the data active = activation above about 50%; also: 0% is about no effect
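Tetracycline-induced TRPML1-DL cells are seeded and incubated overnight before loading with a no-wash Ca2+ dye and quencher. Agonist activity is taken from the 110 s fluorescence read following compound pin-transfer on an FDSS, before EC80 54-4 challenge.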
TRPML1 inh: human mucolipin-1 channel inhibition; activity change, negative = inhibition, % (no concentration beside the values); 390,000 compounds, 0.02% hits; Q9GZU1; TRPML1-inducible cells, Ca2+ dye fluorescence, FDSS; hits give low values; inhibition of EC80 agonist-evoked calcium signal; in the data active = activity change below about -50%;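 also: stimulus is agonist 54-4 at its EC80 concentration; % is scaled to controls: 0 for no effect and ±100 for the full control effect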
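Tet-induced TRPML1-DL cells loaded with Ca8 no-wash calcium dye were read kinetically on FDSS. Compound addition was followed by EC80 agonist 54-4 (4 uM final); inhibition was read over 110 s.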
Active calls of the source: *; ? = inconclusive; / = no result shown. An excerpt weighted towards active compounds, which were near 0.81% of everything screened.

SMILES | TRHR agonist | TRHR PAM | TRPML1 agonist | TRPML1 inh
COc1ccc(/C=N/NC(N)=S)cc1 | 0.6 | 0.0 | -0.1 | -8.3
CCOc1ccc(C(=O)Nc2c(C(=O)c3ccccc3)oc3ccccc23)cc1 | 31.6* | 5.7 | 0.0 | 43.9
COc1ccc(/C=C/C(=O)c2c(O)c(OC)c3occc3c2OC)cc1OC | / | / | -0.5 | /
CCC1(c2ccc(F)cc2)NC(=O)N(CC(=O)N(CCC#N)c2ccccc2)C1=O (stereo not given) | 0.0 | 31.2* | 1.0 | -13.6
CCNc1nc(NCc2ccco2)c2ccccc2n1 | / | / | 72.4* | /
CCn1c(SCC(=O)Nc2ccc(F)cc2)nnc1C1CC1 | -1.0 | 40.7* | 0.4 | 25.3
CCOc1ccc(CC(=O)NCCc2sc3nc(-c4ccc(F)cc4)nn3c2C)cc1 | 0.0 | 43.1* | 1.0 | 6.3
CC(C)N1CCc2c(sc(NC(=O)c3ccc4ccccc4c3)c2C(N)=O)C1 | 30.7* | 9.7 | 9.1 | 1.3
CN(C)c1ccc(C=Nc2cnc3ccccc3c2)cc1 | / | / | -0.1 | /
CCn1nc(-c2ccc(C)cc2)nc2c(=O)n(C)c(=O)nc1-2 | / | / | -0.5 | /
CCN(CC)c1ccc2cc(-c3nc(-c4ccc(OC)cc4)cs3)c(=O)oc2c1 | 174.2* | -24.1 | 118.4* | -26.0
O=C1/C(=C\c2cccc(O)c2O)SC(=S)N1Cc1ccccc1 | 2.5 | 17.5 | 0.2 | 16.0
CCOC(=O)c1sc2ccccc2c1OC(=O)c1ccccc1 | 0.5 | -0.6 | 1.2 | 10.4
COc1ccc(S(=O)(=O)N2CCc3cc4c(cc3C2C)OCCCO4)cc1 (stereo not given) | 0.2 | -1.9 | 0.8 | -50.8*
CCOc1ccc(-n2c(CCC(=O)O)ccc2-c2ccc(Br)cc2)cc1 | -0.1 | 32.9* | 2.6 | -7.7
COc1cc(/C=C2\SC(=S)N(NC(=O)c3cccc(O)c3)C2=O)ccc1O | 75.0* | 9.0 | 20.6 | -0.6
O=C(NC(CC(=O)N1CCCC(C(F)(F)F)C1)c1ccccc1)c1ccccc1Cl (stereo not given) | 2.5 | 32.7* | 0.0 | -9.5
NC(=O)c1nsc(C(=O)N(c2ccccc2F)C(C(=O)NCc2ccc(F)cc2)c2ccc(O)cc2)c1N (stereo not given) | 1.1 | 30.1* | 1.8 | 5.7
O=C(/C=C/c1ccccc1)c1ccc2c(c1)OCO2 | 0.4 | 4.3 | 0.5 | -1.1
Cn1c2cc(S(C)=O)sc2c2cnn(Cc3ccccc3F)c(=O)c21 (stereo not given) | -0.8 | 0.7 | / | /
Nc1[nH]c(=S)nc2nnsc12 | / | / | -0.2 | /
Cc1cnc(C(=O)OCC(=O)Nc2ccc(C)c(S(=O)(=O)N3CCCCCC3)c2)cn1 | -0.5 | 33.0* | 3.0 | 16.5
O=C(Nc1noc2ccccc12)c1ccc(F)cc1 | 0.5 | 46.0* | 0.2 | -1.2
COc1ccc(-c2c(C)nn(Cc3ccccc3)c2N)cc1 | 0.1 | 30.3* | 0.4 | 44.3
Cc1onc(-c2ccccc2)c1C(=O)NNC(=S)NC(=O)c1ccc(Br)cc1 | 27.2 | -4.1 | ? | 24.4
SMILES | TRHR agonist | TRHR PAM | TRPML1 agonist | TRPML1 inh
CCOC(=O)C[n+]1cccc(Br)c1 | / | / | -0.4 | /
COc1cc(Cl)c(C)cc1NC(=O)c1cc2c(s1)-c1c(C)cccc1OC2 | -0.4 | -16.9 | 0.5 | -13.1
Cc1ccc(C(=O)CCC(=O)OCC(=O)NNC(=O)c2ccccc2Cl)cc1 | -0.7 | 32.1* | 3.0 | 16.3
Cc1ccc(CSc2nnc(-c3ccc(NC(=O)CCc4ccccc4)cc3)n2C)cc1 | / | / | -0.3 | /
Nc1c(-c2ccccc2)cc[nH]c1=O | 1.8 | 4.4 | / | /
N#C/C(=C\c1ccc(O)cc1)c1nc2ccccc2o1 | 5.6 | -3.3 | 9.3 | -20.4
CN(C)c1ccc(/C=C/C(=O)c2cccnc2)cc1 | 95.4* | 6.4 | 114.5* | -24.9
COC(=O)C(c1ccccc1)C(C(=O)OC)c1ccccc1 (stereo not given) | -0.3 | 1.9 | 0.2 | -5.7
CCOC(=O)/C(=C/C=C1\Sc2cc(C)c(C)cc2N1CC)C(C)=O | 249.5* | 21.5 | 89.8* | -2.6
COC(=O)[C@@H](c1ccccc1)N(C)S(=O)(=O)c1cccc(S(=O)(=O)N(C)[C@@H](C(=O)OC)c2ccccc2)c1 | 1.5 | 0.5 | 73.6* | -21.9
COc1cc2c(NC3CCN(C)CC3)nc(N3CCCN(C)CC3)nc2cc1OCc1ccccc1 | / | / | -0.7 | /
Cc1cc(N(C)C)cc(C)c1/C=C/c1ccnc2ccccc12 | / | / | 4.5 | /
